# Test results published in ChEMBL document CHEMBL3988442, “University of Dundee, Small-Polar-MMV Screening Library” (2021).
# Species on record: Homo sapiens
# Test: To identify inhibition of the IFN signalling (Jak-Stat) pathway via expression of an eGFP reporter gene under the control of an IFN-stimulated response element (ISRE) containing MxA promoter.
# Type: functional
# Design: scale not given: direction of the effect not stated beside the values
# Details: 30 µM
row,SMILES,Percent Effect [%]
1,CCc1nc(C2CCCN2C(=O)c2ccc3c(c2)nnn3CC)no1 (stereo not given),11.6
2,c1cnnc(N2CCCC2CNCc2nc(-c3ccsc3)no2)c1 (stereo not given),-10.2
3,CC(=O)N1N=C(c2ccccc2)OC1C(=O)NCCC1=CCCCC1 (stereo not given),26.2
4,CCO[C@@H]1CO[C@@]2(CCCN(S(=O)(=O)c3cccnc3)C2)C1,6.27
5,Cc1ccc(C(=O)N2CCC3(CC2)COC(COc2ccccn2)C3)o1 (stereo not given),-10.8
6,CS(=O)(=O)NCC1CCCN(C(=O)COc2ccc(F)cc2)C1 (stereo not given),12.5
7,CN1CC(c2ccccc2)CC12CCN(C(=O)c1c(Cl)cnn1C)CC2 (stereo not given),-5.06
8,O=C(NCc1cc[nH]n1)NCC(O)COc1cccc(F)c1 (stereo not given),12.9
9,O=C1NC2(CCN(Cc3cccnc3)CC2)CC1c1ccncc1 (stereo not given),-18.7
10,CCSCCC(=O)NS(=O)(=O)c1ccc2c(c1)OCCO2,9.19
11,CC(C)CN1CCN(C)C2(CCN(Cc3ccsc3)CC2)C1=O,-6.74
12,COc1c(C2CCCN2Cc2c(C)noc2C)c(C)nn1C (stereo not given),-12.5
13,CC(C)(N)C(=O)N1CCCC1c1cncc(Oc2ccc(F)cc2)n1 (stereo not given),-1.85
14,O=C1CC2(CCN(Cc3ccoc3)C2)CN1c1ccc2c(c1)OCO2 (stereo not given),4.43
15,CCC(NC(N)=O)c1ccccc1OCC(=O)N1CCCC1 (stereo not given),16.9
16,CCOc1ccccc1C(=O)N1CCCC1c1ncc2c(n1)CCNC2 (stereo not given),10.5
17,Cc1cc(CN(C)C(=O)NCC(C)N2CCc3ccccc32)no1 (stereo not given),-9.63
18,Cc1ccc(CCN2CCC(N(C)Cc3noc(C4CC4)n3)C2)cc1 (stereo not given),-3.17
19,CC(C)n1[nH]c(=O)c2c1NC(=O)CC2c1cccnc1 (stereo not given),23.6
20,O=C(NCCOc1ccc2c(c1)CCC2)N1CCS(=O)(=O)CC1,23.2

row,SMILES,Percent Effect [%]
1,CCC(NC(=O)CC(F)(F)F)c1ccccc1OCC(=O)N1CCCC1 (stereo not given),-7.93
2,CC(C)CN1C[C@@H]2CN(C(=O)[C@H]3CCCO3)C[C@@H]2C1=O,7.85
3,CN1CCN(c2cc(CNC(=O)c3ccc(=O)[nH]n3)ccn2)CC1,23.3
4,CC(=O)N1CC(=O)N(c2ccccc2)CC12CCN(CC1CC1)C2 (stereo not given),15.9
5,CC(C)c1ncc(S(C)(=O)=O)c(C2CCCNC2)n1 (stereo not given),-1.56
6,CC(C)c1noc(CCCC(=O)NC2CCS(=O)(=O)C2)n1 (stereo not given),8.49
7,c1ccc(OCc2ccncc2)c(CNC2CCc3ncnn3C2)c1 (stereo not given),20
8,O=C(Nc1ccccc1)C1=CC2(CCNCC2)c2ccccc21,-1.59
9,CC(NC(=O)N1CCN(c2ccc(Cl)cc2)CC1)C(=O)N1CCSCC1 (stereo not given),13.2
10,CC(C)N(Cc1nc2c(cnn2C)c(=O)[nH]1)c1ccccc1,7.17
11,CCc1nc(C2CCCN2C(=O)c2ncoc2CC)no1 (stereo not given),-5.4
12,O=C(c1ccc(F)cc1F)N1C[C@@H](O)[C@H](N2CCOCC2)C1,2.56
13,Cc1cnn(CC2CCN(CC(O)COc3ccc(F)cc3)CC2)c1 (stereo not given),9.11
14,Cc1cc(-c2nn(C)c(Cl)c2CN2CCOCC(O)C2)no1 (stereo not given),15.5
15,CC(=O)N(Cc1ncc(C)o1)C1CCN(CCCc2cnn(C)c2)C1 (stereo not given),2.97
16,Cc1ccc([C@@H]2CN(C(=O)c3ccc[nH]3)C[C@H]2NC(=O)C2CC2)cc1,30.6
17,Cc1cnn(CC2CN(CC(=O)NCc3ccccn3)CCO2)c1 (stereo not given),2.48
18,COc1ccc(C(=O)N2CC[C@H](CO)[C@H](O)C2)c(C)c1,0.399
19,Cc1nccn1C1CCCN(C(=O)COCC(F)(F)F)C1 (stereo not given),-3.59
20,O=C(CSc1ccc(F)c(F)c1)NS(=O)(=O)c1ccc2c(c1)OCCO2,12.6

# Biological target: T1, Tyrosyl-tRNA synthetase, putative (Trypanosoma cruzi (strain CL Brener)) (UniProt Q4DSP6)
# T1 sequence (whole entry): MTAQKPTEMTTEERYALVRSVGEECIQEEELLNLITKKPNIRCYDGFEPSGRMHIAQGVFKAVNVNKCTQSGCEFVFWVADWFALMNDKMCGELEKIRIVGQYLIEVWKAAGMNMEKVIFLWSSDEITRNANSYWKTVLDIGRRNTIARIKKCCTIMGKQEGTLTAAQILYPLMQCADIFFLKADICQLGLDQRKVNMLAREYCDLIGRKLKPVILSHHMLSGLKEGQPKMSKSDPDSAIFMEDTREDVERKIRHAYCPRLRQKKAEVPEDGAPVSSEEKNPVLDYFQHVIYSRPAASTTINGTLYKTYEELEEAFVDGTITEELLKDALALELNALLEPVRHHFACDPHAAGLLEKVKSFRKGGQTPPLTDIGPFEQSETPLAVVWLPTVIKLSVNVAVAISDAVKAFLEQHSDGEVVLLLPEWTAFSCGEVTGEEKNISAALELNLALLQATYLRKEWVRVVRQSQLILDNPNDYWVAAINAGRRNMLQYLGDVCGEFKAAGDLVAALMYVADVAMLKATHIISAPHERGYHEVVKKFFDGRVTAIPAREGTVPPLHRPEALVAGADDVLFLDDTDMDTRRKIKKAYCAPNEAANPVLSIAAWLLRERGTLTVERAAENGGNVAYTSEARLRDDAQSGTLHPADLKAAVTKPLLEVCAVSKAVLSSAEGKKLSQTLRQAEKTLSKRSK
# Test: Trypanosoma cruzi tyrosyl tRNA synthetase (TcYRS) _High Tyrosine SOP; note: in the data most compounds retested in dose-response had high values
# Type: functional
# Design: scale not given: direction of the effect not stated beside the values
# Details: 30 µM
row,SMILES,Percent Effect [%]
1,CCc1nc(C2CCCN2C(=O)c2ccc3c(c2)nnn3CC)no1 (stereo not given),2.63
2,c1cnnc(N2CCCC2CNCc2nc(-c3ccsc3)no2)c1 (stereo not given),5.26
3,CC(=O)N1N=C(c2ccccc2)OC1C(=O)NCCC1=CCCCC1 (stereo not given),-1.06
4,CCO[C@@H]1CO[C@@]2(CCCN(S(=O)(=O)c3cccnc3)C2)C1,5.79
5,Cc1ccc(C(=O)N2CCC3(CC2)COC(COc2ccccn2)C3)o1 (stereo not given),5.79
6,CS(=O)(=O)NCC1CCCN(C(=O)COc2ccc(F)cc2)C1 (stereo not given),4.31
7,CN1CC(c2ccccc2)CC12CCN(C(=O)c1c(Cl)cnn1C)CC2 (stereo not given),5.85
8,O=C(NCc1cc[nH]n1)NCC(O)COc1cccc(F)c1 (stereo not given),-2.63
9,O=C1NC2(CCN(Cc3cccnc3)CC2)CC1c1ccncc1 (stereo not given),1.58
10,CCSCCC(=O)NS(=O)(=O)c1ccc2c(c1)OCCO2,2.39
11,CC(C)CN1CCN(C)C2(CCN(Cc3ccsc3)CC2)C1=O,7.73
12,COc1c(C2CCCN2Cc2c(C)noc2C)c(C)nn1C (stereo not given),0.526
13,CC(C)(N)C(=O)N1CCCC1c1cncc(Oc2ccc(F)cc2)n1 (stereo not given),6.35
14,O=C1CC2(CCN(Cc3ccoc3)C2)CN1c1ccc2c(c1)OCO2 (stereo not given),7.89
15,CCC(NC(N)=O)c1ccccc1OCC(=O)N1CCCC1 (stereo not given),5.26
16,CCOc1ccccc1C(=O)N1CCCC1c1ncc2c(n1)CCNC2 (stereo not given),-6.35
17,Cc1cc(CN(C)C(=O)NCC(C)N2CCc3ccccc32)no1 (stereo not given),7.84
18,Cc1ccc(CCN2CCC(N(C)Cc3noc(C4CC4)n3)C2)cc1 (stereo not given),5.26
19,CC(C)n1[nH]c(=O)c2c1NC(=O)CC2c1cccnc1 (stereo not given),3.72
20,O=C(NCCOc1ccc2c(c1)CCC2)N1CCS(=O)(=O)CC1,-1.44

row,SMILES,Percent Effect [%]
1,CCC(NC(=O)CC(F)(F)F)c1ccccc1OCC(=O)N1CCCC1 (stereo not given),7.18
2,CC(C)CN1C[C@@H]2CN(C(=O)[C@H]3CCCO3)C[C@@H]2C1=O,-5.8
3,CN1CCN(c2cc(CNC(=O)c3ccc(=O)[nH]n3)ccn2)CC1,6.22
4,CC(=O)N1CC(=O)N(c2ccccc2)CC12CCN(CC1CC1)C2 (stereo not given),2.63
5,CC(C)c1ncc(S(C)(=O)=O)c(C2CCCNC2)n1 (stereo not given),6.92
6,CC(C)c1noc(CCCC(=O)NC2CCS(=O)(=O)C2)n1 (stereo not given),5.79
7,c1ccc(OCc2ccncc2)c(CNC2CCc3ncnn3C2)c1 (stereo not given),7.18
8,O=C(Nc1ccccc1)C1=CC2(CCNCC2)c2ccccc21,-2.9
9,CC(NC(=O)N1CCN(c2ccc(Cl)cc2)CC1)C(=O)N1CCSCC1 (stereo not given),5.85
10,CC(C)N(Cc1nc2c(cnn2C)c(=O)[nH]1)c1ccccc1,5.26
11,CCc1nc(C2CCCN2C(=O)c2ncoc2CC)no1 (stereo not given),2.39
12,O=C(c1ccc(F)cc1F)N1C[C@@H](O)[C@H](N2CCOCC2)C1,1.06
13,Cc1cnn(CC2CCN(CC(O)COc3ccc(F)cc3)CC2)c1 (stereo not given),0.98
14,Cc1cc(-c2nn(C)c(Cl)c2CN2CCOCC(O)C2)no1 (stereo not given),2.66
15,CC(=O)N(Cc1ncc(C)o1)C1CCN(CCCc2cnn(C)c2)C1 (stereo not given),4.74
16,Cc1ccc([C@@H]2CN(C(=O)c3ccc[nH]3)C[C@H]2NC(=O)C2CC2)cc1,2.66
17,Cc1cnn(CC2CN(CC(=O)NCc3ccccn3)CCO2)c1 (stereo not given),3.68
18,COc1ccc(C(=O)N2CC[C@H](CO)[C@H](O)C2)c(C)c1,7.98
19,Cc1nccn1C1CCCN(C(=O)COCC(F)(F)F)C1 (stereo not given),-3.35
20,O=C(CSc1ccc(F)c(F)c1)NS(=O)(=O)c1ccc2c(c1)OCCO2,-4.31
